Hits are enriched below; roughly 9.5% of the tested compounds scored in any of these assays.
ALDH1A1 inh – qHTS Assay for Inhibitors of Aldehyde Dehydrogenase 1 (ALDH1A1); Potency, µM (top dose mostly 75.3 µM), for inactives: top-dose activity, negative = inhibition, most hits filed as inhibitors; AID 1030, 2008; Aldehyde dehydrogenase 1A1 (Homo sapiens), P00352; Purified ALDH1A1, NADH fluorescence, propionaldehyde substrate; hit rate 7.3% among 220,000; active = well fitted inhibition curve with a large enough effect, not every such curve was filed as active; inconclusive = small, poorly fitted or top-dose-only effect, or another doubt; inactive = no such curve, though single readings can be large or run the other way;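 note: plate controls were no enzyme wells and a reference inhibitor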
Target sequence (P00352 whole entry, looked up): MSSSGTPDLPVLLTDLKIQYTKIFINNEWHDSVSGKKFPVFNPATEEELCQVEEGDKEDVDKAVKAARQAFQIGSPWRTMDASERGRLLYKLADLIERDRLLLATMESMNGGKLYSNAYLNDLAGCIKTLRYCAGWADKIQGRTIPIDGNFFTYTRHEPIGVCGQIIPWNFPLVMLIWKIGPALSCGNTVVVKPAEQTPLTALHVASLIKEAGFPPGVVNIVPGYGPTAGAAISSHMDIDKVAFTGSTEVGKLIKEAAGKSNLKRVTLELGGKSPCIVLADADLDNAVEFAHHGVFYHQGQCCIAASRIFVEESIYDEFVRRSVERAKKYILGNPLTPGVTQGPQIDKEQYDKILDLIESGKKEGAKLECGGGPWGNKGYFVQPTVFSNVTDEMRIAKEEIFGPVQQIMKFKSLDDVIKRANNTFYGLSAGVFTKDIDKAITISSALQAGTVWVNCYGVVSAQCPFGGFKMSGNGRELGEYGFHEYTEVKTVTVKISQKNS
Tau FP inhib – qHTS for Inhibitors of Tau Fibril Formation, Fluorescence Polarization; hit rate 0.39% among 280,000; Potency, µM (series often up to 57.7 µM), for inactives: at the top dose activity, negative = inhibition, actives largely listed as inhibitors; AID 1468, 2008; K18 P301L tau heparin fibrillization, Alexa594 FP, 6 h; Microtubule-associated protein tau (Homo sapiens), P10636; note: nearly all actives have a fitted effect of over 55% in size
Target sequence (P10636 561-689 P618L limits assumed): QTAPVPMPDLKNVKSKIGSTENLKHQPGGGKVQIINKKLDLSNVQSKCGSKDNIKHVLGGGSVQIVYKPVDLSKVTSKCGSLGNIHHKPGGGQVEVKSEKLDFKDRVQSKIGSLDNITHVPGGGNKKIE
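Recombinant K18 P301L […], labeled with Alexa 594 at 0.24 uM over 15 uM unlabeled; heparin inducer 20 uM final; 37 C, 6 hr; FP endpoint.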
Tau fluor counter – Counterscreen qHTS for Inhibitors of Tau Fibril Formation, Fluorescence Polarization; tau K18 P301L Alexa594 fluorescence, heparin fibrillization; Potency, µM (series often up to 57.7 µM), without a hit: top-dose activity change, negative = decrease; hit rate 0.93% among 280,000; AID 1463, 2008; note: nearly all actives have a fitted effect of over 55% in size
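Human K18 P301L tau (15 uM unlabeled plus 0.24 uM Alexa 594-labeled, final) in 100 mM sodium acetate pH 7 was mixed with compound and 20 uM heparin and incubated 6 hr at 37 C.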
NPSR antag – qHTS Assay for Antagonists of the Neuropeptide S Receptor: cAMP Signal Transduction; CHO-NPSR cells, cAMP TR-FRET, antagonist mode; hit rate 1% among 220,000; Potency, µM (titrated, usually from 38.3 µM), for the others: at the highest dose activity change, negative = inhibition, hits mostly inhibitors; AID 1461, 2008; Q6W5P4; note: nearly all actives have a fitted effect of over 50% in size
Tau ThT inhib – qHTS for Inhibitors of Tau Fibril Formation, Thioflavin T Binding; Microtubule-associated protein tau (Homo sapiens), P10636; recombinant tau K18 P301L (four-repeat tau fragment), heparin-induced fibrillization, ThT fluorescence; Potency, µM (top dose mostly 57.4 µM), for the others: at the top dose activity, negative = inhibition, hits mostly inhibitors; hit rate 2.1% among 270,000; AID 1460, 2008; note: nearly all actives have a fitted effect of over 55% in size
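In this qHTS, human K18 P301L tau is incubated with compound and heparin for 6 hr at 37 C, and Thioflavin T fluorescence then reports fibril load.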
HPGD block – qHTS Assay for Inhibitors of HPGD (15-Hydroxyprostaglandin Dehydrogenase) | 15-hydroxyprostaglandin dehydrogenase [NAD(+)] (Homo sapiens), P15428 | purified HPGD, NADH fluorescence kinetic, PGE2 substrate | Potency, µM, for the others: at the top dose activity change, negative = inhibition, most hits filed as inhibitors | hit rate 4.3% among 150,000; active = well fitted inhibition curve with a large enough effect, not every such curve was filed as active; inconclusive = small, poorly fitted or top-dose-only effect, or another doubt; inactive = no such curve, though single readings can be large or run the other way
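20 nM HPGD preincubated 15 min at room temperature with compound in 50 mM Tris-HCl pH 8, 0.01% Tween 20. Started with 1 mM NAD+ and 30 uM prostaglandin E2; NADH fluorescence (360/450 nm) read 5 times over 30-s intervals, last minus first.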
* = called active by the depositor; ? = inconclusive; . = no result shown; [ ] = remark or other dose. Unless noted, calls come from the whole dose curve; as a rule, active = well fitted curve in the direction sought with a large enough effect; inconclusive = small, poorly fitted or top-dose-only effect, or another doubt; inactive = no such curve, though single readings can be large; an effect the other way counts as inactive or inconclusive. Unless noted, % is set by controls: 0 for no effect and ±100 for the full control effect; potency is the fitted concentration of half-maximal effect.

SMILES	ALDH1A1 inh	Tau FP inhib	Tau fluor counter	NPSR antag	Tau ThT inhib	HPGD block
CCC(=O)N(Cc1cc2ccc(C)cc2n2nnnc12)C1CCCCC1	5µM*	9%	-2%	2%[46.1 µM]	-13%	-3%
O=C(C[N+]1(CC#Cc2ccccc2)CCOCC1)c1ccc(Cl)cc1	22µM*	0%	-10%	-21%	-13%	.
C#CC(C)OC(=O)c1nnc2c3ccccc3n(COC)c2n1 (stereo not drawn)	2%[13.5 µM]	-9%[11.6 µM]	-10%[11.6 µM]	.	-7%[11.5 µM]	.
COC(=O)C1=C(C)OC(N)=C(C#N)C1c1cccnc1 (stereo not drawn)	-4%	-4%	-7%	-2%[46.1 µM]	?	-2%
COc1cc(NS(=O)(=O)c2ccc3[nH]c4c(c3c2)CCCCCC4)cc(OC)c1	.	-5%	8.9µM*[quencher]	.	-7%	.
Cc1nnc(N2CCN(c3ccccc3F)CC2)c2c1nnn2Cc1ccccc1Cl	.	0%	-14%	.	-10%	.
O=C(Nc1ccc(Cl)cc1F)c1ccccc1Br	4%	3%	-13%	-2%	-12%	16µM*
O=C(CN(CCc1ccccc1)C(=O)Cn1nnc(-c2cccs2)n1)NCc1ccco1	13µM*	-4%	-7%	0%[46.1 µM]	-10%	-20%
OC(CNCC(c1ccco1)N1CCCCC1)c1ccccc1 (stereo not drawn)	18µM*	-1%	6%	-28%[46.1 µM]	1%	2%
O=C(O)CCC(=O)Nc1ccc(C(=O)OC2CCCCC2)cc1	-12%	-3%	-1%	5%[46.1 µM]	-5%	-24%
COc1cc(OC)cc(-c2nnc(SCC(=O)N3CCCc4ccccc43)o2)c1	?	?	-6%	?	?	?
COc1cc(-c2nc3ccc(C)cn3c2Nc2ccc(Cl)cc2)ccc1O	.	?	8.9µM*[quencher]	.	?	.
CC(Sc1ncnc2ccccc12)C(=O)Nc1ccc2c(c1)OCCO2 (stereo not drawn)	?	5%	-25%	-15%[46.1 µM]	?	-12%
O=c1c(F)cn(C2CCCO2)c(=O)n1Cc1ccc(Cl)cc1 (stereo not drawn)	-6%	11%	17%	-20%	13%	.
Cc1cc(=O)n2[nH]c(-c3ccsc3-n3c(C)ccc3C)cc2n1	.	?	?	-18%	.	.
COC(=O)/C(=C(/F)Sc1cc(C)c(O)c(C)c1)C(F)(F)F	-2%	?	13µM*[quencher]	-22%[46.1 µM]	?	-23%
O=C(NCCO)c1ccc2[nH]c3c(c2c1)CCCC3	4%	4%	-4%	-10%[46.1 µM]	-15%	-11%
C=CCn1c(SCC(=O)NC(=O)NCCC)nnc1C1CCCCC1	5.6µM*	-1%	-1%	-1%[46.1 µM]	3%	-13%
CCN(CC)S(=O)(=O)c1ccc(N2CCCC2)c(NC(=O)c2ccccc2OC)c1	.	14%	-19%	-47%	.	.
O=C(NC(=S)Nc1ccc(S(=O)(=O)N2CCCC2)cc1)C1CC1	20µM*	-1%	0%	-18%	0%	.
C=CCn1c(=S)[nH]c2sc3c(c2c1=O)CCC3	11µM*	-2%	-2%	-12%	2%	32µM*
NS(=O)(=O)c1ccc(N=Nc2ncccc2O)cc1	8%[13.5 µM]	.	.	.	.	-13%
COc1ccc(Nc2cc(C)c3cc(NC(=O)Cc4ccc(Cl)cc4)ccc3n2)cc1	.	-13%	5µM*[quencher]	.	11µM*	.
CCn1c(SCC(=O)NCc2ccco2)nnc1-c1cccs1	8.9µM*	-16%	-1%	-8%[46.1 µM]	?	25µM*
COc1ccc(NC(=O)/C(C#N)=C\c2ccc(N3CCOCC3)o2)cc1	?	17%	?	14%	13µM*	.
SMILES	ALDH1A1 inh	Tau FP inhib	Tau fluor counter	NPSR antag	Tau ThT inhib	HPGD block
COc1ccc(Cc2nnc(NC(=O)c3c(-c4ccccc4)noc3C)s2)cc1OC	32µM*	3%	-17%	-18%	-13%	-26%
CC1CCc2c(sc(NS(=O)(=O)c3ccccc3)c2C(=O)OC(C)C)C1 (stereo not drawn)	-10%	-8%	-16%	-18%[46.1 µM]	?	-14%
COc1ccc(CN(CCC(c2ccc3c(c2)OCO3)c2ccccc2OC)C(C)=O)cc1 (stereo not drawn)	.	6%	-20%	.	?	.
Cn1c(=O)c2c(nc(CN3CCN(C(=O)c4ccco4)CC3)n2Cc2ccccc2)n(C)c1=O	13µM*	2%	-10%	-4%[46.1 µM]	-17%	-5%
Cc1ccc(CSc2cn(CCNC(=O)c3cccs3)c3ccccc23)cc1	.	-6%	8.9µM*[quencher]	.	?	.
O=C(CSc1nnnn1C1CCCCC1)Nc1ccccc1F	4µM*	-6%	-8%	-7%	-1%	.
CCN1CCN(c2cc(C)c3cc(NC(=O)c4cccc(OC)c4)ccc3n2)CC1	.	6%	?	-11%	.	.
Cc1ccc(C)c(NC(=O)Cn2c(SCC(=O)NCc3ccccc3)nc3ccccc32)c1	.	-6%	-1%	.	-4%	.
COc1cccc(CN2CCN(C(=O)c3cccs3)CC2)c1OC	18µM*	5%	2%	8%[46.1 µM]	-5%	-26%
C=CCn1c(SCC(=O)NC(=O)NC)nnc1C1CCCCC1	3%	-7%	-7%	17%	-3%	.
C=CCOc1c(Cl)cc(CNc2ccc(N(C)C)cc2)cc1OC	2µM*	0%	1%	5µM*	10%	?
Cc1ccc(-c2nc(SCC(=O)Nc3cc(S(=O)(=O)N4CCCCC4)ccc3Cl)n[nH]2)cc1	2%	22µM*	?	-29%	1%	-21%
O=C(NNC(=S)Nc1ccc(OC(F)F)cc1)c1cc2c(s1)CCCC2	8.9µM*	8%	?	20%	?	-19%
CC(NC(=O)COc1ccc(N(C)S(=O)(=O)c2ccccc2)cc1)c1ccccc1 (stereo not drawn)	?	8%	-15%	-42%	-13%	.
O=C(Nc1cccc(F)c1)c1ccccc1-c1ccccc1	-11%	10%	-10%	-7%[46.1 µM]	1%	.
COC(=O)c1sc2ccccc2c1S(=O)(=O)N1CCN(c2ccc(C(C)=O)cc2)CC1	.	-3%	-22%	.	?	.

Bioassay records from PubChem BioAssay.
